Autofluor Jurkat = compound autofluorescence on Jurkat cells, primary screen, artefact control for VLA-4 allosteric ligand project, cell-based, flow cytometry | hit rate 0.61% among 24,000 | AID 576, 2007 | hits give high values; 1 = vehicle-only cell background | fluorescence ratio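 (tested at 10 µM compound in the well)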;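 active = fluorescence ratio above 2.44, which is 1 plus 3 SD of all ratios; inconclusive = signal too bright to measure linearly, ratio around 10 or more; inactive = fluorescence ratio below 2.44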;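 also: green fluorescence of cells measured with 488 nm excitation and 530 nm emission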
VLA-4 antagonist = inhibitors of LDV-FITC binding to Mn2+-activated VLA-4, primary screen, Jurkat cells; hit rate 0.2% among 24,000; inhibition, % at 10 µM (by protocol); LDV-FITC binding with Mn2+, flow cytometry; 100% = Mn2+-driven binding gain fully reversed; Integrin alpha-4 (Homo sapiens), P13612; AID 529, 2006;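 active = inhibition above 50%; inconclusive = compound itself fluorescent, judged against control cell fluorescence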;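 also: 0% = Mn2+ stimulated cells lacking compound and 100% = ligand binding without Mn2+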
FPRL1 ligand = human FPRL1 ligands by binding competition, primary screen, cell-based, FPR counter-screen, flow cytometry. FPRL1-expressing cells, fluorescent ligand binding inhibition. inhibition, % (concentration not given with the values). hit rate 0.3% among 24,000. AID 441, 2006;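 also: 0% = buffer alone and 100% = receptor blocker peptide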
VLA-4 allo ag = enhancers of LDV-FITC binding to VLA-4 integrin, primary screen, Jurkat cells, flow cytometry | Integrin alpha-4 (Homo sapiens), P13612 | activation, % at 10 µM (by protocol) | 24,000 tested, under 10 active | AID 528, 2006;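 active = fluorescent ligand binding to cells raised by more than 40% of the manganese-induced maximum; inconclusive = compound's own fluorescence above 85% of the ligand control signal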;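 also: 0% = ligand binding without compound and 100% = manganese-stimulated maximal binding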
FPR binder = human FPR ligands by binding competition, primary screen, cell-based, FPRL1 counter-screen, flow cytometry | AID 440, 2006 | FPR-expressing cells, fluorescent ligand binding | hit rate 0.74% among 24,000 | inhibition, % (concentration not given with the values);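 also: 0% = buffer wells and 100% = receptor blocker peptide wells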
Numbers without * were called inactive; ? = inconclusive; / = no result shown. A selection: hits, their analogues and other compounds. The true share with any hit is near 1.4%. Rule as the data show it, unless noted: active = inhibition above about 30%; inconclusive = no clear call, values can overlap the other calls; inactive = below that.

SMILES | Autofluor Jurkat | VLA-4 antagonist | FPRL1 ligand | VLA-4 allo ag | FPR binder
CC1CCN(CCCNC(=O)c2coc3nc4ccccc4nc23)CC1 | 2.4 | ? | -4 | ? | -2
CCCOc1ccc(N)cc1N | 7.9* | ? | -16 | ? | -4
Cc1nc(C)c(C(=O)C2=C(O)C(=O)N(CCCn3ccnc3)C2c2ccccc2)s1 (centres undefined) | 1.1 | -16 | 4 | 0 | 1
O=C(NCCCN1CCN(c2cccc(Cl)c2)CC1)c1nc(-c2ccncc2)no1 | 1 | 17 | 2 | -3 | -1
COc1ccc(/C(O)=C2/C(=O)C(=O)N(CCN3CCOCC3)C2c2ccc(C)cc2)cc1 (centres undefined) | / | / | 31* | / | 26
Cc1cccn2c(=O)c3cc(C(=O)N(C)C)n(C)c3nc12 | 3.1* | ? | -2 | ? | -2
CCCCN(CC)C(=O)C1CCC(=O)N(c2ccc(OC)cc2)C1c1ccc(OC)c(OC)c1 (centres undefined) | 0.93 | 8 | 2 | 5 | 7
COCCOC(=O)c1cc(C(=O)c2cc(F)ccc2O)coc1=N | 4.1* | ? | -8 | ? | -6
CN(C)c1ccc(C2C=C(c3ccc(Cl)cc3OC(F)F)Nc3ncnn32)cc1 (centres undefined) | 2.8* | ? | -32 | ? | -29
Cc1c(CCC#N)c(N2CCN(C3CCCCC3)CC2)n2c(nc3ccccc32)c1C#N | 8.6* | ? | -14 | ? | -19
Cc1[nH]n2c(=O)c3c(nc2c1-c1ccccc1)CCCC3 | / | / | 0 | / | 11
Cc1oc(-c2ccc(Cl)cc2)nc1CN1CCCC(C(=O)N2CCc3ccccc32)C1 (centres undefined) | 1.1 | 59* | -3 | -10 | 3
CC1Cc2ccccc2N1C(=O)C1CCCN(S(=O)(=O)c2cccc3cccnc23)C1 (centres undefined) | 3.6* | ? | -12 | ? | -6
COC(=O)c1ccc(C2/C(=C(/O)c3ccc(OC)cc3)C(=O)C(=O)N2Cc2ccco2)cc1 (centres undefined) | / | / | 5 | / | 38*
Cc1ccc(C)c(S(=O)(=O)NC(CC(C)C)C(=O)O)c1 (centres undefined) | 1.1 | -8 | 4 | -2 | 9
CC(=O)Nc1cccc(C(=O)Oc2cccc(C)c2)c1O | 1 | 61* | -9 | -2 | 1
O=C(Cn1c(=O)oc2cc(S(=O)(=O)N3CCc4ccccc43)ccc21)N1CCCCC1 | 1.2 | ? | 1 | ? | -2
O=C(NCCCN1CCCC1)Nc1cccc2ccccc12 | 1 | -26 | 7 | 6 | -3
Cc1ccc(CCNC(=O)C2CCC(=O)N2C2CCCC2)cc1 (centres undefined) | 1.1 | -2 | 3 | -6 | -1
COc1cccc(C2C(C(=O)c3cccs3)=C(O)C(=O)N2c2cc(C)on2)c1 (centres undefined) | / | / | 5 | / | 12
c1cncc(-c2nc3ccccc3o2)c1 | 9.8* | ? | ? | ? | ?
Cc1ccc(C2C=C(c3ccccc3OC(F)F)Nc3ncnn32)cc1 (centres undefined) | 1.3 | ? | 7 | ? | 15
CCCc1[nH]nc2c1C(CCc1ccccc1)C(C#N)=C(N)O2 (centres undefined) | 1.2 | 61* | 2 | -10 | 1
CCOc1cccc2cc(-c3nnc(-c4ccccc4)o3)c(=O)oc12 | 0.98 | 1 | 0 | -2 | 0
COCCCNC(CC(=O)Nc1ccc(N(C)C)cc1)C(=O)O (centres undefined) | 1.6 | ? | 0 | ? | 0
SMILES | Autofluor Jurkat | VLA-4 antagonist | FPRL1 ligand | VLA-4 allo ag | FPR binder
CCOC(=O)CSc1nnc(CNC(=O)c2ccc(OC)c(OC)c2)n1C | 1 | -12 | 1 | -3 | 0
O=C(CCCn1c(=O)[nH]c2ccccc2c1=O)NC1CCCCCC1 | 1 | -5 | 1 | 2 | 2
FC(F)(F)c1nnc2ccc(-n3ccnc3)nn12 | 1.1 | -8 | 4 | -6 | -6
COc1cccc(C2C(C(=O)c3cc4ccccc4o3)=C(O)C(=O)N2c2cc(C)on2)c1OC (centres undefined) | / | / | 2 | / | 54*
COCCCN1C(=O)C(O)=C(C(=O)c2ccco2)C1c1ccc(Br)cc1 (centres undefined) | 1 | -10 | -4 | 4 | 48*
Cc1ccccc1-n1c(Cn2c(=O)sc3ccccc32)nnc1SCC(=O)NCC1CCCO1 (centres undefined) | 1 | -45 | 8 | 0 | 8
COCCN1C(=O)C(O)=C(C(=O)c2cccs2)C1c1ccccc1 (centres undefined) | / | / | -5 | / | 60*
COc1cc2c(cc1OC)C(C)N(C(=O)c1cc3n(n1)C(C(F)(F)F)CC(c1ccco1)N3)CC2 (centres undefined) | 1 | 12 | -5 | -14 | -6
Cc1nc2ccc(F)cc2cc1C(=O)NCC1CCCO1 (centres undefined) | 3.4* | ? | -4 | ? | -4
COc1cccc(N2CCN(c3ncnc4c3[nH]c3ccc(F)cc34)CC2C)c1 (centres undefined) | 1.1 | 95* | 4 | -36 | -1
CCOC(=O)C1CCCN(C(=O)CCn2nc(-c3ccccc3)ccc2=O)C1 (centres undefined) | 1.1 | -4 | -8 | -1 | 12
CC(=O)SCC(=O)N=c1sc2cc(F)ccc2n1C | 0.99 | -15 | 34* | 8 | 56*
Cc1cc(N2CCN(C3CCCC3)CC2)n2c(nc3ccccc32)c1C#N | 0.94 | 2 | 1 | -1 | 8
CCOC(=O)CSc1nnc(CNC(=O)c2cc(OCC)c(OCC)c(OCC)c2)n1C | 0.92 | 16 | 51* | 11 | -6
CCOC(=O)C1=C(C)Nc2nc(SCC)[nH]c(=O)c2C1c1ccncc1 (centres undefined) | 0.95 | -36 | 0 | 7 | 4
O=C(NCC12CC3CC(CC(C3)C1)C2)c1cc2n(n1)C(C(F)(F)F)CC(c1ccco1)N2 (centres undefined) | 3.5* | ? | -12 | ? | 7
CC1CCCN(CCCNC(=O)c2coc3nc4ccccc4nc23)C1 (centres undefined) | 4.7* | ? | -11 | ? | -4
Cc1ccc(C(=O)C2=C(O)C(=O)N(CCCn3ccnc3)C2c2ccc(OC(C)C)cc2)o1 (centres undefined) | / | / | -2 | / | 65*
O=C(c1nc2n(n1)C(c1ccc(Cl)cc1)C=C(c1ccccc1)N2)N1CCOCC1 (centres undefined) | 3.5* | ? | -8 | ? | -3
CCOc1cc2[nH]c(=O)n(CC3CCC(C(=O)NCCC(C)C)CC3)c(=O)c2cc1OCC (centres undefined) | 1.1 | 60* | -4 | -26 | 0
